Most compounds without a hit are left out; they make up all but 3.7% or so of the library.
GLP-1R agonist: activates the human GLP-1 receptor. P43220. HEK293 GLP-1R CRE-luciferase, luminescence, 4-6 h; cells express a hypersensitive GLP-1R form. Potency, µM (titrated, usually from 45.6 µM), for the others: at the highest dose activation, actives largely listed as activators. 0.007% of 380,000 active. AID 624172; also: % of control where 0% means no effect
Target sequence (P43220 whole entry, looked up): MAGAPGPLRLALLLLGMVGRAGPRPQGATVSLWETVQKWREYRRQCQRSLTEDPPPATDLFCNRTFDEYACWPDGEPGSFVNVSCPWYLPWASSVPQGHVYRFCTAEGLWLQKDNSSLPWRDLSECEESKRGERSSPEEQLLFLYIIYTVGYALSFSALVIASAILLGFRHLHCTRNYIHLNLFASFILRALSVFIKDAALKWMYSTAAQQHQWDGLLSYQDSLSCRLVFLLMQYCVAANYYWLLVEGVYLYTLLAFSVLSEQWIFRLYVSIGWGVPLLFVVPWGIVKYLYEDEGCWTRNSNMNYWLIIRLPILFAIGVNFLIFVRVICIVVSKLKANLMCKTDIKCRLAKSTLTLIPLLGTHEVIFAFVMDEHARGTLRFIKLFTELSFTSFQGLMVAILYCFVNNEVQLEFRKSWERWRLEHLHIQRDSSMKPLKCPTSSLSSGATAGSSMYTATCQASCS
ATXN viability: viability counter-screen for ATXN expression inhibitors. S2 cells (HEK-293 line with an ATXN2-luciferase reporter) viability, CellTiter-Fluor protease fluorescence, 24 h. Potency, µM (series often up to 56.7 µM), most hits filed as cytotoxic. 0.49% of 400,000 active. AID 651635; also: nearly all actives have a fitted effect of over 40% in size
TGFb inhibitor: inhibitors of TGF-b signaling. HepG2 CAGA-GFP TGF-b/SMAD3 reporter, GFP fluorescence, 18 h; TGF-beta stimulated, 500 pg/mL final. Potency, µM (doses to about 46.1 µM), without a hit: at the highest dose activity, negative = inhibition, actives largely listed as inhibitors. 1.2% of 410,000 active; also: % is scaled to controls: 0 for no effect and ±100 for the full control effect; nearly all actives have a fitted effect of over 65% in size
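Read-out: total well GFP (ex488/em500-530) summed from mean per-cell fluorescence. Cells: HEPG2 CAGA-GFP, 1% FBS DMEM, 18 h at 37 degrees C with 500 pg/mL final TGF-beta. Unstimulated wells served as the full-inhibition control; stimulated DMSO wells = 0%.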
ATXN2 expr inh: reduces ATXN2 reporter expression in HEK-293 cells; HEK-293 ATXN2-luciferase reporter, luminescence, 24 h; Potency, µM (top dose mostly 57 µM), for inactives: at the highest dose activity change, negative = inhibition, most hits filed as inhibitors; 0.72% of 360,000 active; AID 1745845; also: % is scaled to controls: 0 for no effect and ±100 for the full control effect; nearly all actives have a fitted effect of over 55% in size
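qHTS (up to 57 uM final) was run with 24 h compound exposure of reporter cells at 37 °C. Each well was multiplexed: SteadyGlo luminescence measured ATXN2-luciferase expression after a fluorogenic Gly-Phe-AFC viability readout (25 uM final).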
HepG2 tox: counter-screen for TGF-b inhibitors: cytotoxicity in HepG2 cells | HepG2 CAGA-GFP viability, ATP luminescence, 18 h | 0.76% of 410,000 active | AID 588856 | Potency, µM (series often up to 46.1 µM), for inactives: at the top dose activity change, negative = cytotoxicity, hits mostly cytotoxic
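CellTiter-Glo luminescence gave cytotoxicity after 18 hours at 37 degrees C. The cells were HepG2 CAGA-GFP in 1% FBS DMEM, stimulated with 500 pg/mL TGF-beta after compound addition. %Activity was normalised to no-cell wells (complete cell-killing) and DMSO (no toxicity), and curves were fitted and classified.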
GLP1R inv ag: GLP-1 receptor (human) inverse agonism. HEK293 GLP-1R CRE-luciferase, luminescence, 24 h; GLP-1R form is constitutively active. Potency, µM (highest dose often 38.3 µM), for the others: at the highest dose activity change, negative = inhibition, most hits filed as inhibitors. 1.6% of 410,000 active. AID 624417; also: % is scaled to controls: 0 for no effect and ±100 for the full control effect; nearly all actives have a fitted effect of over 55% in size
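Cells are plated, allowed 12 hours at 37 deg C, then treated with compounds for 24 hr before luciferase detection reagent is added and luminescence is read after 12 min at room temperature. The HEK293 line carries constitutively active GLP-1R with a cAMP-responsive reporter.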
Numbers without * were called inactive; i = inactive; ? = inconclusive; . = not tested or not shown; [ ] = dose if it differs, or a comment. Calls follow the shape of the dose curve; as a rule, active = well fitted curve in the direction sought with a large enough effect; inconclusive = small, poorly fitted or top-dose-only effect, or another doubt; inactive = no such curve, though single readings can be large; an effect the other way counts as inactive or inconclusive. Potency is read from the fitted curve at half-maximal effect.

SMILES | GLP-1R agonist | ATXN viability | TGFb inhibitor | ATXN2 expr inh | HepG2 tox | GLP1R inv ag
OC(CN1CCCCC1)c1ccccc1 (stereo not given) | . | . | -27.1% | . | -39.9% | .
Cc1cc(C)c(S(=O)(=O)N2CCN(C(=O)C3COc4ccccc4O3)CC2)c(C)c1 (stereo not given) | 8.2% | ? | -19.8% | -16.0% | -22.8% | 10µM*
CCNc1nc(NC(C)C)nc(SCCOC(=O)c2ccccc2)n1 | ? | i | 1.7% | 9.1% | -16.2% | 10µM*
COc1ccccc1NC(=O)Nc1ccc(-n2ccc(C(F)(F)F)n2)cc1 | 0.9% | i | ? | 9.2% | -27.0% | 2µM*
Cc1ccc(Cl)cc1NC(=O)CC(O)(C(F)(F)F)C(F)(F)F | -1.0% | ? | 12.6µM* | ? | -36.5% | ?
COc1ccc(-c2ccccc2[C@H]2[C@@H]3C=CC[C@@H](C)[C@@H]3C(=O)N2Cc2ccccc2)cc1 | 0.6% | i | ? | ? | -48.6% | 8.91µM*
Clc1cccc(N2CCN(c3nc4ccccc4c4nc(-c5ccccc5)nn34)CC2)c1 | . | i | 0.4% | 12.4% | -5.7% | -5.4%
O[C@H]1CN(Cc2cccs2)[C@@H](c2ccccc2)C[C@@H]1n1cc(-c2ccc(F)cc2)nn1 | -4.8% | ? | ? | ? | -46.8% | 10µM*
COc1cc2c(NC3CCN(C)CC3)nc(N3CCCN(C)CC3)nc2cc1OCCCCCCN(C)C | . | . | ? | . | -0.4% | .
COc1cccc(NC(=O)C(=O)NCC(c2ccco2)N2CCc3ccccc3C2)c1 (stereo not given) | -19.9% | i | -1.0% | 8.9% | 8.0% | ?
COc1ccc(/C=C/c2nnc(NC(=O)COc3ccc(Cl)cc3)s2)cc1 | . | . | 2.5% | . | 0.4% | .
CCc1ccccc1NC(=O)Nc1ccc2snnc2c1 | -6.6% | i | ? | ? | -38.3% | ?
Cc1nc(Nc2ccc(Cl)cc2Cl)sc1C(=O)Nc1ccccc1 | 10.8% | i | ? | -12.5%[11.3 µM] | -2.2% | 10µM*
Cc1cccc(COC[C@H](CC(C)C)N2CCN(C(=O)c3ccc(C(F)(F)F)cc3)CCC2=O)c1 | -1.9% | . | . | ? | . | ?
C=C[C@H](CC(C)C)N(Cc1ccccc1)S(=O)(=O)N(Cc1ccccc1)[C@@H](C=C)CC(C)C | 1.6% | i | 2.1% | 1.3% | -35.1% | 3.5%
CC(C)(C)OC(=O)NC(Cc1ccccc1)C(O)c1ccco1 (stereo not given) | . | . | ? | . | -5.1% | .
C=CC[C@@H](Cc1ccc(F)cc1)C(=O)OC[C@H]1CCCN1C(=O)[C@@H](CC=C)CC(=O)N(CCO)Cc1ccccc1 | -4.8% | . | ? | ? | -24.7% | ?
CCC(=O)Nc1nnc(S(=O)(=O)N(C)Cc2ccccc2)s1 | . | . | -2.3% | . | -16.7% | 9.4%
COC(=O)c1cccnc1-n1c(=O)c2cccnc2n(CC(=O)Nc2ccccc2F)c1=O | . | i | 2.6% | 11.9% | -20.9% | 4.0%
Cc1ccccc1CS(=O)(=O)c1nnc([C@H](Cc2ccccc2)NC(=O)OC(C)(C)C)o1 | -17.1% | . | ? | ? | -102.3% | 10µM*
COc1ccc2c(c1)C[C@]1(C)c3ccccc3C(=O)N(Cc3ccccc3)[C@H]21 | -3.4% | ? | 11.2µM* | ? | -15.8% | ?
CC(C)c1cccc(NC(=O)COC(=O)c2ccccc2OCc2cccc(Br)c2)c1 | . | . | -22.3% | . | -24.5% | .
COC(=O)c1cc(C(=O)N2CCN(c3ccccc3OC)CC2)cc([N+](=O)[O-])c1 | 22.4% | i | ? | 5.1% | 5.3% | 1µM*
O=C(Nc1ccccc1N1CCCCC1)c1ccco1 | -0.2% | i | 4.1% | -11.3% | -14.4% | 11.2µM*
Cc1cc(N2CCN(c3ccc(C(F)(F)F)cc3[N+](=O)[O-])CC2)c2ccccc2n1 | -1.1% | . | 10µM* | . | -60.7% | 7.94µM*
SMILES | GLP-1R agonist | ATXN viability | TGFb inhibitor | ATXN2 expr inh | HepG2 tox | GLP1R inv ag
CCc1ccccc1Nc1cc(C(=O)NCCCN(C)C2CCCCC2)c2ccccc2n1 | . | 15.8µM* | ? | ? | -83.8% | ?
N#CCCn1cc(/C=C2\NC(=S)N(c3ccccc3)C2=O)c(-c2ccc(-c3ccccc3)cc2)n1 | 0.5% | ? | 10µM* | ? | -3.7% | 7.94µM*
CN1CCN(CCCNC(=O)c2ccc(/C=C3\Oc4ccccc4N(Cc4ccccc4F)C3=O)cc2)CC1 | ? | 20µM* | 17.8µM* | . | -106.2% | ?
Cc1cc(/C=C2\SC(=S)N(Cc3ccco3)C2=O)c(C)n1-c1ccccc1 | -7.6% | i | -14.6% | 81.0% | 3.1% | 2.24µM*
CCO[C@H]1OC(C(=O)NCc2ccccc2)=C[C@@H](c2ccc(C(F)(F)F)cc2)[C@@H]1CCCO | -4.1% | ? | ? | ? | -1.5% | 10µM*
Cc1cc(C)n(-c2nc(NCCO)c3c4c(sc3n2)CCCC4)n1 | 24.0% | ? | ? | -17.3% | 4.6% | 4.47µM*
COc1ccc(N=c2nc(-c3ccc(C)cc3)n(-c3ccccc3)s2)cc1 | . | . | 3.16µM* | . | -62.1% | .
COc1cccc(-n2c(SC)nnc2C2CCN(Cc3nc4ccccc4s3)CC2)c1 | . | i | . | . | . | .
S=C1SCN(Cc2ccco2)CN1Cc1ccco1 | 0.4% | ? | ? | -0.7% | -67.1% | 5.62µM*
C=C1C=C(C(F)F)n2ncc(C(=O)N3CCCCC3)c2N1 | . | . | 2.4% | . | 17.1% | .
COc1ccc(NC(=O)N(C)[C@H]2C[C@H]3c4[nH]c5ccc(-c6cccc(C)c6)cc5c4CCN3C[C@H]2[C@H](C)O)cc1 | -3.5% | . | ? | 25.1µM* | -120.6% | ?
CC(C)/C=C1\CC/C(=C\c2cccnc2)C1=O | 5.3% | i | 1.3% | . | 2.9% | 22.0%
Cc1oc(-c2ccc3c(c2)OCCO3)cc1C(=O)O | -5.2% | ? | 4.5% | 7.08µM* | -56.9% | ?
OC[C@@H]1[C@@H](c2ccc(Cl)cc2)C(c2ccc(F)cc2)=NN1c1ccccc1 | 2.2% | . | ? | -17.2% | -99.8% | ?
Cc1cc(C)n(-c2nc(NCC(C)O)c3c4c(sc3n2)CCCC4)n1 (stereo not given) | 16.7% | i | -1.0% | -5.9% | -16.9% | 2.82µM*
Cc1cnc(NC(=O)CCCc2nc3ccccc3s2)s1 | -33.6% | ? | ? | 2.51µM* | -3.6% | ?
